Assay results reported in PubChem BioAssay (NCI).
Where “and” joins values, the source holds several entries; their conditions need not be identical. Identical values can stand only once. The panel holds about 83,000 compounds, 20% with a hit somewhere; the sample as a whole holds those more often.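 How to read the values: 0–100, growth inhibition (40 = 60% inhibited); 0, no net growth; -100 to 0, cell death (-40 = 40% of starting cells died; -100 = all dead).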 Calls of active or inactive are those of the source. How the source made its calls: active means growth percent below 10; inactive means the rest.

System: MDA-MB-468 breast
Assay: NCI-60 one-dose screen, 48 h (100 = growth as untreated, 0 = no growth, -100 = all killed)
Conditions: 10 µM unless noted

SMILES	growth
O=C(O)c1[nH]c(=O)[nH]c(=O)c1F	107% (inactive)
N[C@@H](CCC(=O)CCl)C(=O)O	102% [20 µM] (inactive)
CC[C@H](C)[C@H](NC(=O)c1nccn1C)C(=O)N(C)[C@H](C[C@@H](OC(C)=O)c1nc(C(=O)N[C@@H](Cc2ccccc2)C[C@H](C)C(=O)OC)cs1)C(C)C	25.7% (inactive)
O1[As]2O[As]3O[As]1O[As](O2)O3	-63.2% (active)
O=C1OCCC1Br (centres undefined)	106% (inactive)
CC/C(=C/c1ccc(OC)cc1)[N+](=O)[O-]	-56.6% (active)
NC(=O)c1c(Br)c(Br)c(Br)c(Br)c1C(=O)O (tested in a mixture with another compound)	93.7% (inactive) and 101% (inactive)
C[CH2][Sn]([CH2]C)([CH2]C)[NH]S(=O)(=O)c1ccc(C)cc1	114% (inactive)
Cc1cc(CCl)c(C)cc1CCl	-59.9% (active)
CNC(=O)O/N=C(\SC)C(=O)N(C)C	116% (inactive)
CCCCOC(N)=O	101% (inactive)
COc1ccc(N(CC(=O)NCCC[Te]c2ccccc2)C(=O)CCSC2=C(C)C(=O)c3ccccc3C2=O)cc1	-58.1% (active)
COc1ccc(C(O)(C(=O)O)c2ccc(OC)cc2)cc1	104% (inactive)
C[C@@H]1C[C@@H]([C@H](O)CC2CC(=O)NC(=O)C2)C(=O)[C@@H](C)C1	9.5% (active)
CCCC1CCCCC12C(=O)NC(=O)NC2=O (centres undefined)	113% (inactive)
CCC(=O)OC1CCn2c1nc1c2C(=O)C(C)=C(N2CC2)C1=O (centres undefined)	44.3% (inactive)
CC(=O)C1CCC2C3CC=C4CC(OC(=O)Cc5ccc(N(CCCl)CCCl)cc5)CCC4(C)C3CCC12C (centres undefined)	94.7% (inactive)
CNCc1cccnc1	110% (inactive)
CN1CCN(c2ccc(Cl)cc2)CC1	71.1% (inactive)
CC[C@H](C)[C@H](NC(=O)[C@H]1CCCCN1C)C(=O)N(C)[C@H](C[C@@H](OC(C)=O)c1cccc(C(=O)N[C@@H](Cc2ccccc2)C[C@H](C)C(=O)OC)n1)C(C)C	40.9% (inactive)

SMILES	growth
Cc1ccc(C(Cc2ccccc2)NCCO)cc1 (centres undefined)	96.7% (inactive)
O=S(=O)(F)c1cccc(Cl)c1C[P+](c1ccccc1)(c1ccccc1)c1ccccc1	46.9% (inactive)
O=C1Nc2ccccc2C2c3cccn3-c3ccccc3CN12 (centres undefined)	30.5% (inactive)
CN1C(=O)C(=Cc2cn(Cc3ccccc3)c3ccccc23)C(=O)N(C)C1=O	-49.5% (active)
Clc1ccc(N2COOC3(OOC2)C2CC4CC(C2)CC3C4)cc1	65.3% (inactive)
O=C(NCCNC(=O)c1ccc([As](O)O)cc1)c1ccc([As](O)O)cc1	82.2% (inactive)
Oc1ccc(O)c(Cl)c1	89.7% (inactive) and 95.1% (inactive)
CC1=C(CCCNS(C)(=O)=O)C2=C(C)C3(CC3)[C@@](C)(O)C(=O)C2=C1	-80.9% (active)
NC(Cc1ccc(O)cc1)C(=O)N/N=C/c1ccc(N(CCCl)CCCl)cc1 (centres undefined)	19.7% (inactive)
CC[C@H](C)[C@H](NC(=O)N[C@@H](C)c1ccccc1)C(=O)N(C)[C@H](C[C@@H](OC(C)=O)c1nc(C(=O)N[C@@H](Cc2ccccc2)C[C@H](C)C(=O)OC)cs1)C(C)C	-0.266% (active)
COP(=S)(N1CC1)N1CC1	110% (inactive)
CC1(C)N=C(N)N=C(N)N1c1ccc(OCCCCOc2ccc(S(=O)(=O)F)cc2)c(Cl)c1	-16.2% (active)
CC12CCC(=O)C=C1CCC1C2CCC2(C)C(C(=O)COC(=O)Cc3ccc(N(CCCl)CCCl)cc3)CCC12 (centres undefined)	64.1% (inactive)
C#COc1cccc(Nc2ncnc3cc(NC(=O)CF)ccc23)c1	80.2% [6.25 µM] (inactive)
C/C(=C\c1ccc(Cl)c(Cl)c1)[N+](=O)[O-]	-77.9% (active) and 93.8% (inactive)
CC(C)=CC1C(C(=O)OCc2cccc(Oc3ccccc3)c2)C1(C)C (centres undefined)	100% (inactive)
C[C@]12CC[C@@H](OC(=O)N(CCCl)N=O)C[C@@H]1CC[C@@H]1[C@@H]2CC[C@]2(C)C(=O)CC[C@@H]12	-31.4% (active)
CSc1ccccc1NP1(=O)OCC(C)([N+](=O)[O-])CO1 (centres undefined)	105% (inactive)
CC(=O)c1ccc(C(=O)NCC2CCC3(CC2)OOC2(CCCCC2)OO3)cc1	65.7% (inactive)
